# Only a selection was taken, and the strongest signals are over-represented in it overall.
# Assays:
# Assay in all cases: glycan array binding signal (z-score within array); higher = stronger binding
# Conditions in all cases: glycan notation: IUPAC condensed, linker removed
# [1] = molecular target: Fuc(a1-2)Gal(b1-3)GalNAc(b1-3)Gal
# Outline: (§1)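 Glycan array data came from 3228 arrays in the Consortium for Functional Glycomics database, and only arrays with an available protein sequence were kept. Glycan names were put into IUPAC-condensed notation, and columns mapping to the same glycan were averaged. The binding signal is a within-array Z-score, averaged across arrays of one protein sequence run at different concentrations or buffers and across linkers. A negative Z-score can be read as non-binding.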
# [2] = molecular target: Fuc(a1-2)Gal(b1-3)[Fuc(a1-4)]GlcNAc
# Outline: as §1
# [3] = molecular target: Fuc(a1-2)Gal(b1-4)Glc
# Outline: as §1
# [4] = molecular target: Fuc(a1-2)Gal(b1-4)GlcNAc(b1-3)Gal(b1-4)GlcNAc(b1-3)Gal(b1-4)GlcNAc
# Outline: as §1
# [5] = molecular target: Fuc(a1-2)[Gal(a1-3)]Gal(b1-3)GlcNAc(b1-6)GalNAc
# Outline: as §1
# [6] = molecular target: Fuc(a1-3)[Gal(b1-4)]Glc6S
# Outline: as §1
# [7] = molecular target: Fuc(a1-3)[Gal(b1-4)]GlcNAc(b1-2)Man(a1-3)[Fuc(a1-3)[Gal(b1-4)]GlcNAc(b1-2)Man(a1-6)]Man(b1-4)GlcNAc(b1-4)[Fuc(a1-6)]GlcNAc
# Outline: as §1
# [8] = molecular target: Fuc(a1-3)[Gal(b1-4)]GlcNAc(b1-6)GalNAc
# Outline: as §1
# [9] = molecular target: Gal(b1-3)Gal(b1-4)GlcNAc
# Outline: as §1
# [10] = molecular target: Gal(b1-4)GlcNAc(b1-2)Man(a1-6)Man(b1-4)GlcNAc(b1-4)GlcNAc
# Outline: as §1
# [11] = molecular target: Gal(b1-4)GlcNAc(b1-3)Gal(b1-4)GlcNAc(b1-2)[Gal(b1-4)GlcNAc(b1-3)Gal(b1-4)GlcNAc(b1-6)]Man(a1-6)[Gal(b1-4)GlcNAc(b1-3)Gal(b1-4)GlcNAc(b1-2)Man(a1-3)]Man(b1-4)GlcNAc(b1-4)GlcNAc
# Outline: as §1
# [12] = molecular target: Gal(b1-4)GlcNAc(b1-3)Gal(b1-4)GlcNAc(b1-2)[Gal(b1-4)GlcNAc(b1-3)Gal(b1-4)GlcNAc(b1-6)]Man(a1-6)[Gal(b1-4)GlcNAc(b1-3)Gal(b1-4)GlcNAc(b1-2)Man(a1-3)]Man(b1-4)GlcNAc(b1-4)[Fuc(a1-6)]GlcNAc
# Outline: as §1
# [13] = molecular target: Gal(b1-4)GlcNAc(b1-3)Gal(b1-4)GlcNAc(b1-3)Gal(b1-4)GlcNAc(b1-3)Gal(b1-4)GlcNAc(b1-3)Gal(b1-4)GlcNAc(b1-2)Man(a1-3)[Gal(b1-4)GlcNAc(b1-3)Gal(b1-4)GlcNAc(b1-3)Gal(b1-4)GlcNAc(b1-3)Gal(b1-4)GlcNAc(b1-3)Gal(b1-4)GlcNAc(b1-2)Man(a1-6)]Man(b1-4)GlcNAc(b1-4)[Fuc(a1-6)]GlcNAc
# Outline: as §1
# [14] = molecular target: Gal(b1-4)GlcNAc(b1-3)Gal(b1-4)GlcNAc(b1-3)[Gal(b1-4)GlcNAc(b1-3)Gal(b1-4)GlcNAc(b1-6)]GalNAc
# Outline: as §1
# [15] = molecular target: Gal3S(b1-4)[Fuc(a1-3)]GlcNAc6S
# Outline: as §1
# [16] = molecular target: GalNAc(b1-4)GlcNAc(b1-2)Man(a1-3)[GalNAc(b1-4)GlcNAc(b1-2)Man(a1-6)]Man(b1-4)GlcNAc(b1-4)GlcNAc
# Outline: as §1
# [17] = molecular target: GalNAc(b1-4)GlcNAc(b1-3)GalNAc(b1-4)GlcNAc
# Outline: as §1
# [18] = molecular target: Glc(a1-6)Glc(a1-6)Glc(a1-6)Glc
# Outline: as §1
# [19] = molecular target: GlcNAc(b1-3)Gal(b1-4)GlcNAc(b1-3)Gal(b1-4)GlcNAc(b1-3)Gal(b1-4)GlcNAc(b1-3)Gal(b1-4)GlcNAc(b1-2)Man(a1-3)[GlcNAc(b1-3)Gal(b1-4)GlcNAc(b1-3)Gal(b1-4)GlcNAc(b1-3)Gal(b1-4)GlcNAc(b1-3)Gal(b1-4)GlcNAc(b1-2)Man(a1-6)]Man(b1-4)GlcNAc(b1-4)[Fuc(a1-6)]GlcNAc
# Outline: as §1
# [20] = molecular target: GlcNAc(b1-3)Gal(b1-4)GlcNAc(b1-3)GalNAc
# Outline: as §1
# [21] = molecular target: GlcNAc(b1-3)GalNAc
# Outline: as §1
# [22] = molecular target: GlcNAc(b1-3)Man
# Outline: as §1
# [23] = molecular target: GlcNAc(b1-3)[GlcNAc(b1-4)][GlcNAc(b1-6)]GlcNAc
# Outline: as §1
# [24] = molecular target: Kdn(a2-6)Gal(b1-4)GlcNAc
# Outline: as §1
# [25] = molecular target: Man(a1-2)Man(a1-6)[Man(a1-3)]Man(a1-6)[Man(a1-2)Man(a1-2)Man(a1-3)]Man
# Outline: as §1
# [26] = molecular target: Man(a1-2)Man(a1-6)[Man(a1-3)]Man(a1-6)[Man(a1-2)Man(a1-2)Man(a1-3)]Man(b1-4)GlcNAc(b1-4)GlcNAc
# Outline: as §1
# [27] = molecular target: Man(a1-3)[Man(a1-6)]Man(a1-6)[Man(a1-2)Man(a1-3)]Man(b1-4)GlcNAc(b1-4)GlcNAc
# Outline: as §1
# [28] = molecular target: Man(a1-3)[Man(a1-6)]Man(a1-6)[Man(a1-3)]Man
# Outline: as §1
# [29] = molecular target: Neu5Ac(a2-3)Gal(b1-3)GlcNAc
# Outline: as §1
# [30] = molecular target: Neu5Ac(a2-3)Gal(b1-3)GlcNAc(b1-2)Man
# Outline: as §1
# [31] = molecular target: Neu5Ac(a2-3)Gal(b1-4)GlcNAc(b1-2)Man(a1-3)[Neu5Ac(a2-3)Gal(b1-4)GlcNAc(b1-2)Man(a1-6)]Man(b1-4)GlcNAc(b1-4)GlcNAc
# Outline: as §1
# [32] = molecular target: Neu5Ac(a2-3)Gal(b1-4)GlcNAc(b1-2)[Neu5Ac(a2-3)Gal(b1-4)GlcNAc(b1-6)]Man(a1-6)[Neu5Ac(a2-3)Gal(b1-4)GlcNAc(b1-2)Man(a1-3)][GlcNAc(b1-4)]Man(b1-4)GlcNAc(b1-4)GlcNAc
# Outline: as §1
# [33] = molecular target: Neu5Ac(a2-3)Gal(b1-4)GlcNAc(b1-3)GalNAc
# Outline: as §1
# [34] = molecular target: Neu5Ac(a2-3)Gal(b1-4)GlcNAc(b1-3)[Neu5Ac(a2-3)Gal(b1-4)GlcNAc(b1-6)]GalNAc
# Outline: as §1
# [35] = molecular target: Neu5Ac(a2-3)Gal(b1-4)GlcNAc(b1-6)[Gal(b1-3)]GalNAc
# Outline: as §1
# [36] = molecular target: Neu5Ac(a2-3)Gal(b1-4)[Fuc(a1-3)]GlcNAc(b1-3)Gal
# Outline: as §1
# [37] = molecular target: Neu5Ac(a2-6)Gal(b1-4)GlcNAc(b1-2)Man(a1-3)[Neu5Ac(a2-6)Gal(b1-4)GlcNAc(b1-2)Man(a1-6)]Man(b1-4)GlcNAc(b1-4)GlcNAc
# Outline: as §1
# [38] = molecular target: Neu5Ac(a2-6)Gal(b1-4)GlcNAc(b1-3)Gal(b1-4)GlcNAc(b1-3)Gal(b1-4)GlcNAc(b1-2)Man(a1-3)[Neu5Ac(a2-6)Gal(b1-4)GlcNAc(b1-3)Gal(b1-4)GlcNAc(b1-3)Gal(b1-4)GlcNAc(b1-2)Man(a1-6)]GalNAc
# Outline: as §1
# [39] = molecular target: Neu5Ac(a2-6)Gal(b1-4)GlcNAc(b1-3)Gal(b1-4)GlcNAc(b1-3)GalNAc
# Outline: as §1
# [40] = molecular target: Neu5Ac(a2-6)Gal(b1-4)GlcNAc(b1-3)Gal(b1-4)[Fuc(a1-3)]GlcNAc(b1-3)Gal(b1-4)[Fuc(a1-3)]GlcNAc
# Outline: as §1
# [41] = molecular target: Neu5Ac(b2-6)GalNAc
# Outline: as §1
# [42] = molecular target: Neu5Gc(a2-8)Neu5Gc(a2-3)Gal(b1-4)GlcNAc
# Outline: as §1
binder,measurement,setting,value
Pwp7 (Candida glabrata) (protein) MGSSHHHHHHSSGLVPRGSHMASKNPVDFPNLCQYPNLDGAVAGFDTEIYNADPSILINFSLWPILQFPKEWHKTIGRAITTQTNFKLPASDTTLFGVSIPTQNILIEFRGYFIPPKSGTYTFALYLTDDGSAMFLGNDAAFPCGNITSWSNPTNDQVSVSDYDPKKKTLTVYMVAGVAYPLRIAYYNREKGGSLTASFVDPDGLTHSDWNGYIWTLPSCDNCKYS,glycan array binding signal (z-score),[1],-0.017
same,glycan array binding signal (z-score),[2],-0.614
same,glycan array binding signal (z-score),[3],-0.416
same,glycan array binding signal (z-score),[4],-0.218
same,glycan array binding signal (z-score),[5],0.673
same,glycan array binding signal (z-score),[6],2.63
same,glycan array binding signal (z-score),[7],-0.531
same,glycan array binding signal (z-score),[8],-0.313
same,glycan array binding signal (z-score),[9],-0.059
same,glycan array binding signal (z-score),[10],0.711
same,glycan array binding signal (z-score),[11],4.75
same,glycan array binding signal (z-score),[12],0.752
same,glycan array binding signal (z-score),[13],2.19
same,glycan array binding signal (z-score),[14],2.23
same,glycan array binding signal (z-score),[15],-0.723
same,glycan array binding signal (z-score),[16],2.13
same,glycan array binding signal (z-score),[17],-0.44
same,glycan array binding signal (z-score),[18],1.4
same,glycan array binding signal (z-score),[19],2.91
same,glycan array binding signal (z-score),[20],2.79
same,glycan array binding signal (z-score),[21],-0.079
same,glycan array binding signal (z-score),[22],-0.272
same,glycan array binding signal (z-score),[23],-1.58
same,glycan array binding signal (z-score),[24],-0.857
same,glycan array binding signal (z-score),[25],-0.467
same,glycan array binding signal (z-score),[26],-0.429
same,glycan array binding signal (z-score),[27],-0.076
same,glycan array binding signal (z-score),[28],2.11
same,glycan array binding signal (z-score),[29],-0.487
same,glycan array binding signal (z-score),[30],0.574
same,glycan array binding signal (z-score),[31],0.472
same,glycan array binding signal (z-score),[32],10.8
same,glycan array binding signal (z-score),[33],-0.11
same,glycan array binding signal (z-score),[34],2.25
same,glycan array binding signal (z-score),[35],-0.55
same,glycan array binding signal (z-score),[36],-0.216
same,glycan array binding signal (z-score),[37],0.696
same,glycan array binding signal (z-score),[38],3.78
same,glycan array binding signal (z-score),[39],0.805
same,glycan array binding signal (z-score),[40],-0.43
same,glycan array binding signal (z-score),[41],-0.387
same,glycan array binding signal (z-score),[42],-0.224
